Data: PubChem BioAssay (NCATS)
Records with an inconclusive call do not appear. Active and inactive are the calls of the source. Calls follow the shape of the dose curve; as a rule, active = well fitted inhibition curve with a large enough effect; inconclusive = small, poorly fitted or top-dose-only effect; inactive = flat fitted curve, though single readings scatter.

Assay: Cytometry Cell-Based qHTS for Inhibitors of the mTORC1 Signaling Pathway in MEF cells (AID 2668);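 as to activity change, negative = inhibition: Tsc2-/- p53-/- mouse embryonic fibroblasts stably re-expressing wild-type Tsc2; percent cells positive for phospho-rpS6 Ser235/236 relative to propidium iodide stain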
Conditions: mTORC1 pathway readout; series mostly up to 38.3 µM; activity change, negative = inhibition: at the top concentration
Text: NIH Molecular Libraries Probe Production Centers Network [MLPCN]
NIH Chemical Genomics Center [NCGC]
Assay Submitter (PI): Blenis, John; Hoffman, Greg; Harvard University
NCGC Assay Overview: The mammalian target of rapamycin (mTOR) is an intracellular serine/threonine kinase Aberrant regulation of mTOR signaling plays a causative role in a number of human diseases, including cancer, benign tumors such as lymphangioleiomyomatosis (LAM) and Tuberous Sclerosis Complex (TSC), and metabolic diseases such as diabetes and obesity. This project aims to identify inhibitors of ribosomal protein S6 (rpS6) phosphorylation. The phosphorylation of rpS6 is a key event downstream of mTOR activation. The assay uses a phospho-specific antibody of phospho-rpS6 to detect inhibitors of mTOR activation. Mutations in the Tsc1 and Tsc2 genes are the underlying genetic lesions responsible for TSC, causing constitutive activation of the mTORC1 pathway and leading to profound effects on cell metabolism. Aberrant metabolism in cancer has recently received significant attention as a target to develop therapeutic agents in the treatment of cancer.1 As Tsc2-/- cells have lost the ability to respond to energy and growth factor deprivation, these cells are unable to properly down regulate cellular biosynthetic processes in response to metabolic stress, and are thus extremely sensitive to glucose deprivation-induced death.2 A central goal of this project is to explore the unique cell survival and metabolic properties of cells with Tsc1 or Tsc2 by screening for compounds that selectively target the Tsc2-/- MEFs by screening both Tsc2-/- and WT MEF cell lines. We hope to better understand these aspects of TSC physiology in order to exploit them for therapeutic benefit.
NCGC Acumen Assay Protocol:
For quantitative high throughput analysis of mTORC1 signaling, we developed a cell-based assay for immuno-fluorescence based detection of rpS6 phosphorylation on the Acumen Explorer that will be used a platform for the primary small molecule screen. Mouse embryonic fibroblasts (MEFs) are cultured in 1536-well plates using DMEM + 10% FBS. Twenty-four hrs after plating, test compounds (solubilized in DMSO) are delivered and incubated with the cells for 24 hrs at 37 degree Celsius. Following the incubation, media with compound is aspirated and the cells are fixed in 4% paraformaldehyde (PFA) containing PBS + 0.2% TX-100. Next, PFA is aspirated, cells are washed two times with PBS plus 0.2% TX-100 and the cells are blocked for 1 hr at room temperature (blocking buffer: LiCOR Blocking Buffer plus 0.2% TX-100). This is followed by aspiration and staining with Alexa-488 conjugated-phospho-rpS6 Ser235/236 antibody for 2 hours at room temperature (Cell Signaling Technology # 4803, 1:50 dilution in blocking buffer). Cells are washed two times with PBS plus 0.2% TX-100, and stained with 10 uM propidium iodide (PI) for 20-25 minutes for cell number measurement (1:500 dilution of Hoescht staining is also added for IN Cell imaging). The plates are scanned on the Acumen Explorer laser scanning instrument (TTP Labtech) using the 488nm laser for simultaneous excitation of the Alexa-488 and PI. The fluorescence emission from the Alexa-488 conjugated rpS6 phospho-235/236 antibody staining is selected using a […] band pass filter. Fluorescence emission from the PI stain is selected using a 575-640 nm band pass filter. The normalized phospho-S6 staining is calculated as the ratio of the integrated Alexa 488 intensity divided by the integrated PI intensity for the single concentration rapamycin control (7.5 nM) and DMSO columns. […] Inhibition of the pathway is defined based on the normalized phospho-S6 intensity in rapamycin treated cells. […]
Potency is read from the fitted curve at half-maximal effect.

| Structure (SMILES) | activity change, negative = inhibition | Potency |
| --- | --- | --- |
| CCCCCCC(=O)OC1CC(C)(C)NC(C)(C)C1 | -17.2% (inactive) |  |
| O=c1ccn([C@@H]2O[C@H](COP(=O)(O)OP(=O)(O)O)[C@@H](O)[C@H]2O)c(=O)[nH]1 | 7.45% (inactive) |  |
| O=c1[nH]c2cc(Cl)ccc2c(O)c1-c1ccc(Oc2ccccc2)cc1 | -0.142% (inactive) |  |
| Fc1ccc(CN(C2=NCCN2)c2c(Cl)cccc2Cl)cc1 | -21.5% (inactive) |  |
| CSC(N)=NCCC[C@H](N)C(=O)O | 9.1% (inactive) |  |
| CN1CCC2(CCN3CCc4c(oc5ccccc45)C3C2)N(C)C1=O (stereo not given) | -23% (inactive) |  |
| O=C1NC(=O)c2cc(Nc3ccccc3)c(Nc3ccccc3)cc21 | 0.544% (inactive) |  |
| NCCC1CCCC(CCN)N1 (stereo not given) | 6.36% (inactive) |  |
| COc1ccccc1N1CCN(CCN(C(=O)c2ccc(F)cc2)c2ccccn2)CC1 | 2.83% (inactive) |  |
| Nc1ccc(-c2ccc3ccccc3n2)cc1 | 4.73% (inactive) |  |
| Nc1ccc(N2C(=O)c3ccccc3C2=O)c(Cl)c1 | 2.02% (inactive) |  |
| CSc1nc(N)c2ncn([C@@H]3O[C@H](COP(=O)(O)OP(=O)(O)O)C(O)[C@H]3O)c2n1 (stereo not given in full) | 10.4% (inactive) |  |
| Cn1c(=O)c2c(nc(/C=C/c3cccc(Cl)c3)n2C)n(C)c1=O | 10.8% (inactive) |  |
| O=c1[nH]c(=S)[nH]c(-c2ccccc2)c1Cc1c(O)ccc2ccccc12 | -0.999% (inactive) |  |
| O=C(OCCN1CCOCC1)C1(c2ccccc2)CCCCC1 | 4.52% (inactive) |  |
| O=[N+]([O-])c1cccc2c(Br)[nH]nc12 | -11.5% (inactive) |  |
| CNCCc1cnc(CCC(c2ccccc2)c2ccccc2)[nH]1 |  | 11.7 µM (active) |
| C[C@@]1(C2CCCC2)Cc2cc(OCC(=O)O)c(Cl)c(Cl)c2C1=O | 5% (inactive) |  |
| Cc1cccc(C)c1OCC(N)C(C)C (stereo not given) | 1.36% (inactive) |  |
| N#CC(C#N)=C(N)/C(C#N)=C/c1ccc(O)cc1 | 1.88% (inactive) |  |

| Structure (SMILES) | activity change, negative = inhibition | Potency |
| --- | --- | --- |
| O=C(O)[C@H]1NCCC[C@H]1C(=O)O | 0.197% (inactive) |  |
| COc1ccccc1N1CCN(CCCNc2c(C)c(=O)n(C)c(=O)n2C)CC1 | 9.63% (inactive) |  |
| Nc1ncnc2c1ncn2C1CCCC1 | -4.06% (inactive) |  |
| Cc1nc(N=Nc2ccc(C(=O)O)cc2)c(COP(=O)(O)O)c(C=O)c1O | -11.1% (inactive) |  |
| COc1cccc(OC)c1OCCNCC1CSc2ccccc2O1 (stereo not given) | -11.4% (inactive) |  |
| Brc1c(Br)c(Br)c2[nH]cnc2c1Br | -22.1% (inactive) |  |
| Cc1cc(Cn2cnc3c2C[C@@H](C(=O)O)N(C(=O)C(c2ccccc2)c2ccccc2)C3)ccc1N | -8.05% (inactive) |  |
| CN1Cc2sccc2C(c2ccc(O)c(O)c2)C1 (stereo not given) | -1.85% (inactive) |  |
| OC[C@H]1NC[C@@H](O)[C@@H]1O | -2.93% (inactive) |  |
| NS(=O)(=O)c1cccc2c1c([N+](=O)[O-])cc1nc(O)c(O)nc12 | -2.31% (inactive) |  |
| CCN1C(=O)C=CC1=O | 1.81% (inactive) |  |
| O=c1[nH]c2ccccc2c2ccccc12 | -12.8% (inactive) |  |
| CC(=O)NNC(=O)N1Cc2ccccc2Oc2ccc(Cl)cc21 | 6.19% (inactive) |  |
| O=C(O)C1=CCCNC1 | -15.9% (inactive) |  |
| N=C(N)c1ccc(OCCCCCOc2ccc(C(=N)N)cc2)cc1 (tested in a mixture with another compound) |  | 10.4 µM (active) |
| NC(Cc1cccc(-c2ccccc2CP(=O)(O)O)c1)C(=O)O (stereo not given) | 6.76% (inactive) |  |
| CC(C)(C)NCC(O)COc1cccc2[nH]c(=O)[nH]c12 (stereo not given) | 3.29% (inactive) |  |
| N[C@H](C(=O)O)[C@H](O)C(=O)O | -0.204% (inactive) |  |
| COc1cc(C(O)CO)ccc1O (stereo not given) | 2.28% (inactive) |  |
| COc1ccc(CCn2nnnc2C2(c3ccc(C)cc3)CC2)cc1 | -3.02% (inactive) |  |
